# Data reported in PubChem BioAssay (EPA / NIEHS).
# Calls of active or inactive are those of the source. How the source made its calls: active means hit-call score of the fitted dose curve at least 0.9, where 1 is the maximum; inactive means score below 0.9.
# Read-out: flavin-containing dimethylaniline monooxygenases 3 (FMO3), FMO3 (gene 2328)
# Test: LTEA_HepaRG_FMO3: Life Technologies and Expression Analysis (LTEA) Assay for flavin-containing dimethylaniline monooxygenases 3 (FMO3) using HepaRG (AID 2283453);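 on AC50: FMO3 transcript by TaqMan qRT-PCR normalized to ACTB GAPDH and POLR2A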
# Details: mRNA level, 48 h; actives raise or lower the signal
# Method: LTEA_HepaRG is a cell based, multiplexed-readout assay that uses HepaRG, a human liver cell line, with measurements taken at 48 hours after chemical dosing on a 96-well plate.LTEA_HepaRG_FMO3 is one of 102 assay component(s) measured in the LTEA HepaRG cell culture assay. It is a marker of NR mediated metabolism.Data from the assay component LTEA_HepaRG_FMO3 was analyzed into 1 endpoint. This assay endpoint, LTEA_HepaRG_FMO3, was analyzed with bidirectional fitting relative to DMSO as the negative control and baseline of activity. Using a type of inducible reporter, measures of mRNA induction for gain or loss-of-signal activity can be used to understand regulation of transcription factor activity. To generalize the intended target to other relatable targets, this assay endpoint is annotated to the oxidoreductase intended target family, where the subfamily is […].
# A total of 1060 chemcials from the ToxCast library were tested in eight-point concentration-response experiments. Cell culture and cytotoxicity assays were conducted at Thermo Fisher Scientific's Custom Services facility (Madison, WI). A single lot of human HepaRG cells (Thermo Fisher Scientific, Frederick, MD) was used for the cell culture experiments. 96-well format collagen type I coated plates of human HepaRG cells were prepared using established methods. Briefly, cryopreserved HepaRG cells were thawed, plated at a density of approximately 100,000 cells/well in HepaRG Thaw, Plate, and General Purpose media (HPRG770, Thermo Fisher Scientific), and incubated for 48 hours. 0.5% DMSO was selected as vehicle control to balance the requisite need of DMSO in HepaRG cultures to maintain differentiation (for example, baseline metabolism, proportions of hepatocytes vs. cholangiocytes), while enabling further hepatic receptor pathway activation (for example, PXR and CAR) in response to chemical exposure. 48 hours after plating, the culture medium was replaced with HepaRG Serum-Free Incudtion Media. Cells were exposed to each test chemical in duplicate and maintained in CO2 incubators for another 48 hours. Chemical plates were thawed to room temperature and 200x concentrations of treatment groups were prepared. 8-point conentration-reponse curves were made with the highest exposure at 100 uM, followed by half-log dilutions, all in 0.5% DMSO. Each test plate contained variouse controls, induction positive controls (1mM phenobarbital), cytotoxicity positive controls ([…] aflatoxin B1), vehicle controls (0.5% DMSO), and total lysis controls (0.5% DMSO). Cell morphology images were taken using an Essen IncuCyte FLR automated microscope, with six 96-well plates imaged in about 24 minutes. Images were captured and exported and JPEG files. Spent culture media was transfered to black-well plates for the LDH assay, and remaining media was sorted at -80 C for later use. Cells were treated with RLT buffer and frozen until shipped for gene expression analysis. Total RNA was isolated from the cell suspension in 75 uL of Buffer RLT (Qiagen, Germantown, MD 20874) by Quintiles/Expression Analysis (Durham, NC) using a custom isolation procedure. Total RNA from each plate well was transferred to a preamplification plate. Fluidigm's 96.96 Dynamic ArrayTM (Fluidigm, Amsterdam, the Netherlands) technology was used for gene expression analyses by quantitative reverse transcription polymerase chain reaction (qRT-PCR, performed by Quintiles/Expression Analysis, Durham, NC)89. Standard TaqManTM Assays (Applied Biosystems/ThermoFisher Scientific, Foster City, CA) were used to assess the expression of 93 genes selected based on their selectivity and sensitivity to important hepatic receptors known to be modulated by environmental chemicals; importance in human hepatocyte functionality; and hepatotoxicity. […]
Compound,outcome,AC50
[As]#[In],inactive,–
CCC(C)c1ccc(O)cc1 (stereo not given),inactive,–
CS(=O)(=O)NC(=O)c1cc(Oc2ccc(C(F)(F)F)cc2Cl)ccc1[N+](=O)[O-],inactive,–
c1ccc(N=Nc2ccccc2)cc1,inactive,–
Clc1ccc(Cl)c(Cl)c1,inactive,–
c1ccc(NNc2ccccc2)cc1,inactive,–
CN(C)[C@@H]1C(=O)C(C(N)=O)=C(O)[C@@]2(O)C(=O)C3=C(O)c4c(O)cccc4[C@@](C)(O)[C@H]3C[C@@H]12,inactive,–
c1ccc(C2CO2)cc1 (stereo not given),inactive,–
Oc1ccc2ccc3cccc4ccc1c2c34,inactive,–
CC(C)(OOC(C)(C)c1ccccc1)c1ccccc1,inactive,–
CCCCC(CC)COC(=O)c1ccc(C(=O)OCC(CC)CCCC)c(C(=O)OCC(CC)CCCC)c1 (stereo not given),inactive,–
O=C(Oc1ccc(Br)cc1)N1CCN2CCC1CC2,inactive,–
Clc1ccc(C(c2ccc(Cl)cc2)C(Cl)(Cl)Cl)cc1,–,88.4 µM (active)
c1ccc2c(c1)-c1cccc3cccc-2c13,inactive,–
c1ccc2c(c1)oc1ccccc12,inactive,–
CN(C)c1ccccc1,inactive,–
O=C(O)C1C2CCC(O2)C1C(=O)O (stereo not given),–,56.4 µM (active)
O=P(OCCCl)(OCCCl)OCCCl,inactive,–
COC(=O)c1ccccc1N,inactive,–
Nc1ccc(N=Nc2ccccc2)cc1,–,19.1 µM (active)

Compound,outcome,AC50
CCCCCCCCn1sccc1=O,–,88.9 µM (active)
CCCCCOC(=O)c1ccccc1C(=O)OCCCCC,inactive,–
Nc1ccc(Oc2ccc(N)cc2)cc1,inactive,–
CCC12COCN1COC2,inactive,–
O=C(Nc1ccccc1)c1ccccc1I,–,50 µM (active)
CCOc1cccc(C2(N3CCN(c4ccccc4)CC3)CCC(C)CC2)c1 (stereo not given),inactive,–
CCCCOC(=O)c1ccccc1C(=O)OCc1ccccc1,inactive,–
CNC(=O)Oc1cccc2c1OC(C)(C)C2,inactive,–
CC(O)CCO (stereo not given),inactive,–
CCN(CC)CCO,inactive,–
COc1cc(C=O)cc2c1[C@H](COC(N)=O)[C@]1(OC(C)=O)ON2C[C@H]2[C@@H]1N2C(C)=O,–,76.5 µM (active)
O=[N+]([O-])c1ccc(Oc2ccc(Cl)cc2Cl)cc1,–,50 µM (active)
CN(C)C(=O)Nc1ccc(Cl)cc1,inactive,–
CC(C)(C)C(O)(CCc1ccc(Cl)cc1)Cn1cncn1 (stereo not given),–,76.7 µM (active)
N#CC(Br)(Br)C(N)=O,inactive,–
OCCOCCO,inactive,–
CCCCCCCCOC(=O)c1ccc(C(=O)OCCCCCCCC)c(C(=O)OCCCCCCCC)c1,inactive,–
CCCSC(=O)N(CCC)CCC,inactive,–
[O-][Cl+]O,inactive,–
CN(C)c1ccc(C(=O)c2ccc(N(C)C)cc2)cc1,–,50 µM (active)
